According to PubChem BioAssay AID1159580 (chemical genetic matrix, 2015):
Several values for one entry are separate records, joined by “and”; a condition that tells them apart may be missing. Equal entries are not always repeated. Among all 5,500 compounds or so, about 2,000 (36%) were called active. Not shown: some 18% with an inconclusive outcome. Rule as the data show it: active = normalized growth mostly below about 0.91 (no sharp cut-off); inconclusive = no clear call, values can overlap the other calls; inactive = mostly above about 0.92. The list shows a part of the results.

Assay: chemical genetic growth profiling, strain panel (AID 1159580);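 also: tested at 20 µM; growth read once vehicle control cultures reached saturation at 30 °C; 1 = growth at the plate median or of vehicle wells; lower values mean less growth of the strain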
Settings: S. cerevisiae deletion strains, growth OD

Measured: normalized growth

COP(=O)(OC)OC=C(Cl)Cl
inactive: locus YAL013W, strain DEP1, hits give low values 0.997 | locus YAL021C, strain ccr4, hits give low values 0.988 | locus YAL026C, strain drs2, hits give low values 0.993 | locus YAL030W, strain snc1, hits give low values 1 | locus YBL061C, strain skt5, hits give low values 0.984 | locus YBR009C, strain hhf1, hits give low values 0.991 | locus YBR021W, strain FUR4, hits give low values 1.05 | locus YBR023C, strain chs3, hits give low values 0.995 | locus YBR171W, strain sec66, hits give low values 1.01 | locus YBR229C, strain ROT2, hits give low values 0.965 | locus YBR231C, strain swc5, hits give low values 0.999 | locus YBR279W, strain paf1, hits give low values 0.992 | locus YCL011C, strain gbp2, hits give low values 0.994 | locus YCL016C, strain dcc1, hits give low values 1.01 | locus YCL029C, strain bik1, hits give low values 0.98 | locus YCL061C, strain MRC1, hits give low values 0.991 | locus YCL069W, strain vba3, hits give low values 1 | locus YCR088W, strain abp1, hits give low values 1 | locus YDL005C, strain med2, hits give low values 0.997 | locus YDL035C, strain GPR1, hits give low values 0.977 | locus YDL040C, strain nat1, hits give low values 0.989 | locus YDL074C, strain BRE1, hits give low values 0.957 | locus YDL101C, strain DUN1, hits give low values 0.964 | locus YDL134C, strain PPH21, hits give low values 0.983 | locus YDL185W, strain tfp1, hits give low values 0.947 | locus YDL192W, strain arf1, hits give low values 0.983 | locus YDR001C, strain nth1, hits give low values 0.998 | locus YDR069C, strain doa4, hits give low values 0.975 | locus YDR101C, strain arx1, hits give low values 0.986 | locus YDR137W, strain rgp1, hits give low values 0.982 | locus YDR150W, strain NUM1, hits give low values 0.985 | locus YDR159W, strain sac3, hits give low values 0.965 | locus YDR162C, strain NBP2, hits give low values 0.981 | locus YDR195W, strain ref2 0.933 | locus YDR297W, strain sur2, hits give low values 0.99 | locus YDR318W, strain mcm21, hits give low values 0.983 | locus YDR334W, strain swr1, hits give low values 1.01 | locus YDR335W, strain msn5, hits give low values 0.995 | locus YDR388W, hits give low values 0.995 | locus YDR392W, strain spt3, hits give low values 1 | locus YDR502C, strain sam2, hits give low values 0.993 | locus YEL003W, strain gim4, hits give low values 0.991 | locus YEL037C, strain rad23, hits give low values 0.986 | locus YEL061C, strain CIN8 (second series), hits give low values 0.984 | locus YEL061C, strain CIN8, hits give low values 0.989 | locus YER015W, strain faa2, hits give low values 0.982 | locus YER016W, strain bim1, hits give low values 0.99 | locus YER110C, hits give low values 0.969 | locus YER111C, strain swi4, hits give low values 0.989 | locus YER155C, strain BEM2 (second series), hits give low values 0.998 | locus YER155C, strain BEM2, hits give low values 0.991 | locus YER167W, strain BCK2, hits give low values 0.988 | locus YFR010W, strain ubp6, hits give low values 0.994 | locus YGL078C, strain dbp3, hits give low values 0.986 | locus YGL086W, strain mad1, hits give low values 0.994 | locus YGL167C, strain pmr1, hits give low values 0.994 | locus YGL173C, strain kem1, hits give low values 0.986 | locus YGL227W, strain vid30, hits give low values 0.991 | locus YGL240W, strain doc1, hits give low values 0.978 | locus YGL248W, strain PDE1, hits give low values 0.982 | locus YGL253W, strain hxk2, hits give low values 0.998 | locus YGR078C, strain PAC10, hits give low values 0.989 | locus YGR135W, strain pre9, hits give low values 0.993 | locus YGR229C, strain SMI1, hits give low values 1.01 | locus YGR252W, strain gcn5, hits give low values 0.998 | locus YHR013C, strain ard1, hits give low values 0.974 | locus YHR027C, strain rpn1, hits give low values 1.01 | locus YHR030C, strain SLT2, hits give low values 1.01 and 1.02 | locus YHR079C, strain IRE1 (second series), hits give low values 0.982 | locus YHR079C, strain IRE1, hits give low values 1.05 | locus YHR094C, strain hxt1, hits give low values 0.993 | locus YHR129C, strain ARP1, hits give low values 0.976 | locus YHR142W, strain chs7, hits give low values 0.989 | locus YHR200W, strain rpn10, hits give low values 0.989 | locus YIL066C, strain RNR3, hits give low values 1 | locus YIL073C, strain SPO22, hits give low values 1.06 | locus YIL125W, strain kgd1, hits give low values 0.98 | locus YIR030C, strain dcg1, hits give low values 0.988 | locus YJL092W, strain hpr5, hits give low values 1 | locus YJL095W, strain BCK1 (second series), hits give low values 0.996 | locus YJL095W, strain BCK1, hits give low values 1.01 and 1.03 | locus YJL115W, strain asf1, hits give low values 0.998 | locus YJL129C, strain trk1, hits give low values 1.01 | locus YJL134W, strain LCB3, hits give low values 1 | locus YJL154C, strain vps35, hits give low values 0.997 | locus YJL164C, strain tpk1, hits give low values 0.992 | locus YJL166W, strain qcr8, hits give low values 0.992 | locus YJL168C, strain set2, hits give low values 0.981 | locus YJL187C, strain SWE1 (second series), hits give low values 0.976 | locus YJL187C, strain SWE1, hits give low values 1 | locus YJR043C, strain POL32, hits give low values 0.988 | locus YJR066W, strain TOR1, hits give low values 0.981
